The values below come from PMC4336329 (PLoS ONE, 2015).

Among all 310,000 compounds or so, about 14,000 (4.5%) showed an effect of 50% or more. The effect is printed as a negative number. Shown is part of a subset that was picked to be rich in strong results.
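Also: peak tail current of the secondary pulse compared with the same well before compound.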

Chain of human ether-à-go-go-related gene (hERG) potassium channel (Q12809 whole entry, looked up): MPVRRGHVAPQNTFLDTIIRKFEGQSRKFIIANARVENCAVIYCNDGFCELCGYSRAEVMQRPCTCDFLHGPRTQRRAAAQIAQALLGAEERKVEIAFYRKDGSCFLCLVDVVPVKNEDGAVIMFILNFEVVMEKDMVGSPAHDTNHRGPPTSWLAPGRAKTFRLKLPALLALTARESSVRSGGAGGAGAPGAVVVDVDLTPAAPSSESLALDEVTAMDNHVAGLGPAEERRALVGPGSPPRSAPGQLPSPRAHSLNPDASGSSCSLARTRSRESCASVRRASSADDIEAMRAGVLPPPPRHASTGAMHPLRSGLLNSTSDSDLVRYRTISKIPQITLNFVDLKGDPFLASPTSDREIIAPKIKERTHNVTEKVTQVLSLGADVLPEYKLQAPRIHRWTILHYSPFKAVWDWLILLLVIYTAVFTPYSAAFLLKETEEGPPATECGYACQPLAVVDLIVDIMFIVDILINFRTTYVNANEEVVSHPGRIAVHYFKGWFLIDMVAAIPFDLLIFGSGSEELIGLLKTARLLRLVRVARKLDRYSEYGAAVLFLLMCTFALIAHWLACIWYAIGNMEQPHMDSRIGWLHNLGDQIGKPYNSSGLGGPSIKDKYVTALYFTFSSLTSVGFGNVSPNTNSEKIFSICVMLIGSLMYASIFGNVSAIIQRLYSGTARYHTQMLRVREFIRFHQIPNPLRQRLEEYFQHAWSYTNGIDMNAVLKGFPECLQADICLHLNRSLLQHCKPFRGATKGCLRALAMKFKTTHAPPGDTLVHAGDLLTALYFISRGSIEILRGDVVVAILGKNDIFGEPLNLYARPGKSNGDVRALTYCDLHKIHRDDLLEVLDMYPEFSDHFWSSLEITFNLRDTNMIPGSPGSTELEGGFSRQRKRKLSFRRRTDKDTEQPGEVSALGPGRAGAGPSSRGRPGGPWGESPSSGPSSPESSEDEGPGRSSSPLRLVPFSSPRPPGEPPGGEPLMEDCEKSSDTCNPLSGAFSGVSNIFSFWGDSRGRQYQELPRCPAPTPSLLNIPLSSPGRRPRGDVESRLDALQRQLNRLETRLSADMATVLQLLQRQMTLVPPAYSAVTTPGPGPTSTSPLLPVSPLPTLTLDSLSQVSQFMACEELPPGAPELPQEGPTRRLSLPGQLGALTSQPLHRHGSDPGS

This experiment has as its target human ether-à-go-go-related gene (hERG) potassium channel (human, UniProt Q12809). Nature of the experiment: primary screen, population patch clamp on CHO cells stably expressing hERG; higher = less effect of the substance. How it is done:
Briefly, Chinese hamster ovary (CHO) cells stably expressing the hERG channel were dislodged from tissue culture flasks and dispensed into PPC plates. […] During the recording, background leak currents were estimated by a 100 ms step to -80 mV from an initial holding potential of -70 mV and subtracted from the subsequent current measurement. The campaign was conducted in two phases using slight differences in recording protocol. In the first phase, the initial voltage pulse used a 100 ms step to -30 mV from a holding potential of -70 mV, a 2 s conditioning step to +25 mV, and a 2 s test step to -30 mV. During the second phase of the screen, the potential during the conditioning step was raised to +45 mV. In both phases of the campaign, a secondary voltage pulse was applied using the same parameters as the second phase initial pulse. The initial and secondary pulses were applied in the absence of compound, and upon application of 1 μM and 10 μM test concentrations. […]
Regarding `O=C(Cc1ccccc1)N1CCN(C(=O)c2cccs2)CC1`, the “hERG current change (%, negative = inhibition) at 10uM” value was 6.2%.

`O=C(CSc1nc(Nc2ccccc2)nc(N2CCOCC2)n1)N1CCCC1`: the “hERG current change (%, negative = inhibition) at 10uM” value is listed as -60.4%.

With `CC(C)CC(C(=O)NC1CCCC1)N(Cc1ccc2c(c1)OCO2)C(=O)c1snc(C(N)=O)c1N` (stereo not drawn), the “hERG current change (%, negative = inhibition) at 10uM” value was determined as -20.4%.

As to `Cc1cc(OCC(=O)NNC(=O)CCc2ccccc2)ccc1Br`, the “hERG current change (%, negative = inhibition) at 10uM” value is 17.6%.

For the compound `CC(=O)c1cc(C(=O)NC2CCCc3c2cnn3-c2cc(C)cc(C)c2)[nH]n1` (stereo not drawn), the “hERG current change (%, negative = inhibition) at 10uM” value was -23%.

`Cc1cccc2[nH]c3c(N4CCN(C(=O)c5ccco5)CC4)ncnc3c12`: the “hERG current change (%, negative = inhibition) at 10uM” value is -27%.

For the compound `COc1ccc(CN2CCN(CC=C(C)C)C(CCO)C2)cc1Cn1cncn1` (stereo not drawn), the “hERG current change (%, negative = inhibition) at 10uM” value is listed as -0.719%.

Consider `CCC(C)NC(=O)Nc1ccccc1F` (stereo not drawn), for which the “hERG current change (%, negative = inhibition) at 10uM” value stood at -24.5%.

As to `O=C(CSc1ccc(Cl)cc1)N1CCN(c2ccc([N+](=O)[O-])cc2Cl)CC1`, the “hERG current change (%, negative = inhibition) at 10uM” value is -59.2%.

For `O=C(NC1CCCCC1)C(c1ccccn1)N(C(=O)c1csnn1)c1ccccc1` (stereo not drawn), the “hERG current change (%, negative = inhibition) at 10uM” value was found to be 1.6%.

For the compound `Clc1ccc2c(c1)C(OC1CN3CCC1CC3)c1ccccc1CS2.O=C(O)/C=C\C(=O)O` (stereo not drawn), the “hERG current change (%, negative = inhibition) at 10uM” value is recorded as -50.6%.

Take `COCCn1nnnc1C(c1cccs1)N1CCCC(C)C1.Cl` (stereo not drawn): the “hERG current change (%, negative = inhibition) at 10uM” value is 17.9%.

Take `COc1ccc(C2=NN(C(=O)CSc3nc(=O)n4cc(C)ccc4n3)C(c3ccc(C)cc3)C2)cc1` (stereo not drawn): the “hERG current change (%, negative = inhibition) at 10uM” value is -16.2%.

For the compound `O=C(Nc1ccccc1)NC1CCN(Cc2ccccc2)CC1`, the “hERG current change (%, negative = inhibition) at 10uM” value came out at -39.4%.

Turning to `CCN1CCN(CCCNC(=O)c2cc3cc4ccc(OC)cc4nc3o2)CC1`, the “hERG current change (%, negative = inhibition) at 10uM” value was -17.1%.

With `O=C(CN1CCN(Cc2ccccc2Cl)CC1)N/N=C/c1cccs1`, the “hERG current change (%, negative = inhibition) at 10uM” value stood at -20.4%.

In the case of `C=CCN(CC=C)C(=S)NC(=O)/C=C/c1ccc(C)cc1`, the “hERG current change (%, negative = inhibition) at 10uM” value is reported as 8.14%.

On to `CCCN1C2=NCCN2c2ccccc21.Cl`, for which the “hERG current change (%, negative = inhibition) at 10uM” value is listed as -9.75%.

On to `CCCCCCCCCCOC(=O)Cn1c(COc2ccc(OC)cc2)[n+](C)c2ccccc21.[Cl-]`, for which the “hERG current change (%, negative = inhibition) at 10uM” value is -83.3%.

Consider `CN(C1CCCCC1)S(=O)(=O)c1ccc(S(=O)(=O)N2CCN(C(=O)c3ccccc3F)CC2)cc1`, for which the “hERG current change (%, negative = inhibition) at 10uM” value is -12.2%.

As for `Cc1cccc(-n2cnc3cc([N+](=O)[O-])ccc32)c1`, the “hERG current change (%, negative = inhibition) at 10uM” value is listed as -51.9%.

Consider `CCN(CC)c1ccc(S(=O)(=O)N2CCOCC2)cc1NC(=O)CN1CCN(Cc2ccccc2)CC1.Cl`, for which the “hERG current change (%, negative = inhibition) at 10uM” value is -45.7%.

As for `COc1ccccc1NC(=O)c1cccc(S(=O)(=O)N2CCN(Cc3ccccc3)CC2)c1`, the “hERG current change (%, negative = inhibition) at 10uM” value is reported as -19.6%.

Turning to `COc1ccc(C(C(=O)NC2CCCC2)N(C(=O)c2ccoc2C)c2ccc(C)c(C)c2)cc1` (stereo not drawn), the “hERG current change (%, negative = inhibition) at 10uM” value is recorded as 15.1%.

As for `O=C(Cn1c(=O)oc2ccccc21)c1ccccc1`, the “hERG current change (%, negative = inhibition) at 10uM” value came out at -5.11%.

Take `CC(CNC(=O)c1ccccc1[N+](=O)[O-])NC(=O)c1ccccc1[N+](=O)[O-]` (stereo not drawn): the “hERG current change (%, negative = inhibition) at 10uM” value is reported as 1.57%.

Turning to `O=C(COc1ccccc1)Nc1nc2c(s1)CCCC2`, the “hERG current change (%, negative = inhibition) at 10uM” value amounted to -20.3%.

`O=C(CCCc1ccccc1)Nc1ccnn1C1CCN(Cc2ccc(Cl)cc2)CC1`: the “hERG current change (%, negative = inhibition) at 10uM” value is -74.8%.

As for `COC(=O)C1CN(C(=O)COc2ccc(Cl)cc2Cl)c2ccccc2O1` (stereo not drawn), the “hERG current change (%, negative = inhibition) at 10uM” value was -2.51%.

Regarding `Nc1c(C(=O)Nc2ccccc2)c2nc3ccccc3nc2n1CCCN1CCOCC1`, the “hERG current change (%, negative = inhibition) at 10uM” value amounted to 18.7%.

Consider `O=C(CCCc1ccccc1)N1CCN(C2CCCCC2)CC1`, for which the “hERG current change (%, negative = inhibition) at 10uM” value is reported as -70.8%.

As for `COc1ccc(NC(=O)C2CCN(S(=O)(=O)c3c(C)noc3/C=C/N(C)C)CC2)cc1`, the “hERG current change (%, negative = inhibition) at 10uM” value is -15.3%.

With `Cn1c(=O)c2c(nc(CN3CCN(c4ccccc4)CC3)n2CCc2ccccc2)n(C)c1=O`, the “hERG current change (%, negative = inhibition) at 10uM” value was found to be -33.7%.

Take `COc1cccc(C(=O)Nc2cc(NC(=O)c3cccs3)ccc2C)c1OC`: the “hERG current change (%, negative = inhibition) at 10uM” value is -14%.

For `Cc1nn(CC(=O)NCCCN2CCN(Cc3ccccc3)CC2)c(=O)c2cc(-c3ccccc3)nn12`, the “hERG current change (%, negative = inhibition) at 10uM” value was -70.1%.

Take `Cc1c(Cl)ccc2c(C(=O)O)cc(-c3ccccc3)nc12`: the “hERG current change (%, negative = inhibition) at 10uM” value is listed as -1.96%.

With `Cn1c(=O)cc(SCC(=O)NCCC2=CCCCC2)c2cc(Cl)ccc21`, the “hERG current change (%, negative = inhibition) at 10uM” value was 5.01%.

`CCC(=O)N1CCN(c2ccc(NC(=O)c3ccc(C#N)cc3F)cc2Cl)CC1`: the “hERG current change (%, negative = inhibition) at 10uM” value was -7.73%.

As for `CC(C)(C)C1CCc2c(sc(NC(=O)c3cccs3)c2C(=O)N2CCCCC2)C1` (stereo not drawn), the “hERG current change (%, negative = inhibition) at 10uM” value turned out to be 7.32%.

As for `COc1ccc([C@H]2CC(=O)C=C(c3cccc(Br)c3)C2)cc1`, the “hERG current change (%, negative = inhibition) at 10uM” value is recorded as -1.14%.

With `COCCn1c(Cc2ccccc2)nnc1SCc1ccc([N+](=O)[O-])cc1`, the “hERG current change (%, negative = inhibition) at 10uM” value is given as -55%.

On to `Cc1ccc(NC(=O)NCCN2CCN(C(=O)Nc3ccc(C)cc3)CC2)cc1`, for which the “hERG current change (%, negative = inhibition) at 10uM” value is reported as -36.4%.
